Results taken from PubChem BioAssay (NCI).
This is part of a sample that, as a whole, favours compounds with a hit. Of some 79,000 tested, about 15% had one in any assay. Activity calls are given as the source filed them. No stated cut-off is given here; in the data, active means growth inhibition above about 70%; inactive means the rest.

Key:
[1] = NCI Yeast Anticancer Drug Screen. Data for the rad50 strain (AID 155);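 further: 0% = growth of vehicle-only cultures of the same strain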; settings: S. cerevisiae rad50 strain growth inhibition; at 50.0 µM; stronger effect = higher value
Outline: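 DNA repair mutant yeast, compound exposure, growth read-out; inhibition is taken relative to vehicle.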

[2] = NCI Yeast Anticancer Drug Screen. Data for the mec2-1 strain (AID 157); settings: S. cerevisiae mec2-1 strain, at 50.0 µM, stronger effect = higher value
Outline: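 Using mec2-1 yeast: add compound, measure growth, express inhibition versus vehicle-treated cultures.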

[3] = NCI Yeast Anticancer Drug Screen. Data for the sgs1 mgt1 strain (AID 161);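 further: 0% = growth of cultures given vehicle only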; settings: S. cerevisiae sgs1 mgt1 strain, at 50.0 µM, stronger effect = higher value
Outline: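 Compounds are added to genetically altered yeast, and growth is compared with cultures given vehicle alone to give percent inhibition.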

[4] = NCI Yeast Anticancer Drug Screen. Data for the cln2 rad14 strain (AID 165);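 further: 0% = growth equal to vehicle treated cultures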; settings: S. cerevisiae cln2 rad14 strain, at 50.0 µM, stronger effect = higher value
Outline: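 Yeast strain cln2 rad14, bearing defects in cell cycle control and DNA repair, serves as the test system; values reflect growth inhibition compared with vehicle.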

[5] = NCI Yeast Anticancer Drug Screen. Data for the bub3 strain (AID 167); settings: S. cerevisiae bub3 mutant strain, at 50.0 µM, stronger effect = higher value
Outline: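 In this screen, a yeast mutant lacking normal mitotic checkpoint function is challenged with compound. Relative growth versus vehicle gives the inhibition value.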

[6] = NCI Yeast Anticancer Drug Screen. Data for the mlh1 rad18 strain (AID 175); settings: S. cerevisiae mlh1 rad18 strain growth inhibition; at 50.0 µM; stronger effect = higher value
Outline: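 Steps: expose repair-defective yeast to compound; measure growth; express inhibition against vehicle-treated controls.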

Measured: growth inhibition

CC(=O)OC1CC(C(C)C)CCC1C (stereo not drawn)
inactive: [1] 18.1% | [2] 12.8% | [3] 6.3% | [4] 4.95% | [5] -8.55% | [6] 11.7%

CC(=O)c1ccc(N2C(=O)CC(NC3CCCCC3)C2=O)cc1 (stereo not drawn)
inactive: [1] -7.4% | [2] 7.1% | [3] 9.45% | [4] -2.15% | [5] 1.65% | [6] -17.4%

CC(C)NC(=O)OCc1cn2c(c1COC(=O)NC(C)C)CCC2
inactive: [1] 20.4% | [2] 12.8% | [3] 36% | [4] 22.4% | [5] 14.2% | [6] 35%

O=[N+]([O-])c1ccc(C2ON2c2ccccc2)cc1 (stereo not drawn) (tested in a mixture with another compound)
inactive: [1] 3.95% | [2] -1.45% | [3] 20.7% | [4] -9.7% | [5] -7.4% | [6] 25.6%

NC(=O)CN1CC(C2=C(O)CN(CC(N)=O)C2=O)=CC1=O
inactive: [1] -23.9% | [2] -8.6% | [3] -10.1% | [4] -43.5% | [5] -6.35% | [6] -9.2%

O=C1C[C@@]23CCC4(CC2=CCC[C@H]3O1)OCCO4
inactive: [1] -16.9% | [2] -19.6% | [3] 3.2% | [4] 14.7% | [5] 17.5% | [6] -12.3%

COc1cc([N+](=O)[O-])c(OC)cc1Nc1ccccc1C(=O)O
inactive: [1] 13.1% | [2] -12.8% | [3] 22.1% | [4] 18.2% | [5] 29.4% | [6] 16%

CCCCC(CC)COC(=O)C(C)CCC (stereo not drawn)
inactive: [1] 4.65% | [2] -1.1% | [3] -2.4% | [4] -27.7% | [5] 17.9% | [6] 5%

CCCCCCCCC1CC(=O)OC1=O (stereo not drawn)
inactive: [1] 0.05% | [2] 0.55% | [3] -0.65% | [4] 7.05% | [5] -1.55% | [6] -2.35%

COc1ccc(CCCCl)c(C2=NCCc3cc(OC)c(OC)cc32)c1
inactive: [1] 19.6% | [2] 2.4% | [3] -37.8% | [4] -6.1% | [5] -37.8% | [6] 0.9%

CNc1ncnc2c(C3OC(CO)C(O)C3O)[nH]nc12 (stereo not drawn)
inactive: [1] 16% | [2] 10.8% | [3] 6.6% | [4] 20.8% | [5] -0.8% | [6] 13.4%

O=C(Nc1cc(C(F)(F)F)ccc1Cl)N(Cc1ccccc1)c1ccccc1
inactive: [1] -10.3% | [2] -15.9% | [3] -1.35% | [4] -74.2% | [5] -8.2% | [6] -8.7%

COC(=O)C1CCc2c(ccc3cc(OC)ccc23)C1(C)C(=O)OC (stereo not drawn)
inactive: [1] -14.5% | [2] -7.65% | [3] -7.4% | [4] -40.1% | [5] -2.2% | [6] -10.2%

O=C(Cc1ccc([N+](=O)[O-])cc1)ON1C(=O)CCC1=O
inactive: [1] -11.8% | [2] 2.65% | [3] -4.65% | [4] -18.9% | [5] -20.1% | [6] 6%

CCOC(=O)C(CCN(C)C)C(=O)OCC
inactive: [1] 5.75% | [2] -10.2% | [3] 2.8% | [4] 1.1% | [5] -23.1% | [6] 14.2%

CC1C(OC(=O)CCl)CCC2C1(C)CCC1C2(C)CCC2(C)C3CC(C)(C)CCC3(C)CCC12C (stereo not drawn)
inactive: [1] -13.2% | [2] 1% | [3] -1.85% | [4] -12.2% | [5] 2.15% | [6] -10.2%

CCCCCCCCCCCCCCCCCCC1=CC(=O)c2ccccc2C1=O
inactive: [1] 16.1% | [2] 3% | [3] 25.6% | [4] 31% | [5] 8.4% | [6] 14.9%

CC(=NC1CCCCC1)c1ccccc1O
inactive: [1] 24.4% | [2] -11.1% | [3] -3.35% | [4] -23.9% | [5] 13.6% | [6] 16.8%

O=C(Nc1ccc(Br)cc1)Nc1ccc(Br)cc1
inactive: [1] -23.3% | [2] 8.15% | [3] 15.3% | [4] -36.4% | [5] 31.9% | [6] 6.25%

CCN(CC)C(=O)Cn1c2c(c3ccccc31)CCCC2
inactive: [1] 33.4% | [2] -30.4% | [3] 2.2% | [4] 1.15% | [5] -2.6% | [6] -11.9%

Cc1cc(=O)oc2c(CNC(C(=O)O)C(C)C)c(O)ccc12 (stereo not drawn)
inactive: [1] 5.05% | [2] -15.9% | [3] -19.7% | [4] 7.5% | [5] -16.8% | [6] -6.4%

CCCCCCC(N)(CCCCCC)C(=O)Nn1c(C)ccc1C
inactive: [1] 45% | [2] 13.1% | [3] 9.8% | [4] -20.6% | [5] 4.25% | [6] 31.2%

Cc1sc2c(c1C)/C(=N\O)c1cccn1-2
inactive: [1] -0.05% | [2] -3.4% | [3] 34% | [4] 26% | [5] 14.4% | [6] -11.6%

Cc1ccc(Cl)cc1NC(=O)Nc1ccc(Cl)c(Cl)c1
inactive: [1] -13.1% | [2] -11.1% | [3] -4.25% | [4] -4.5% | [5] 18.2% | [6] -4.75%

OCc1c(-c2ccccc2)oc(-c2ccccc2)c1CN1CCOCC1
inactive: [1] 11.9% | [2] -0.95% | [3] 6.55% | [4] -11.9% | [5] 12% | [6] 9.2%

C[C@@H]1C(=O)OCC2=C3C[C@@H](CC[C@@]3(C)C=CC2=O)[C@H](C)C(=O)OCC2=C3C[C@H]1CC[C@@]3(C)C=CC2=O
inactive: [1] 4.3% | [2] -3.7% | [3] -1.35% | [4] 15.7% | [5] 1.7% | [6] 20.8%

NC(=O)C1C(=O)c2cccc3c2C1CCCC3 (stereo not drawn)
inactive: [1] -11% | [2] 9.85% | [3] -5.6% | [4] -31% | [5] -11% | [6] 20.7%

NNC1CCN(Cc2ccccc2)CC1
inactive: [1] 2.5% | [2] -16.8% | [3] 0.25% | [4] 22.2% | [5] -1.9% | [6] 14.2%

CCCCSCCOC(=O)C1C2CCC(O2)C1C(=O)O (stereo not drawn)
inactive: [1] 19.5% | [2] -3.85% | [3] 0.1% | [4] 13.4% | [5] -1.25% | [6] 13.8%

COc1ccc(C2c3cc4c(cc3OC(N3CCOCC3)C2C)OCO4)cc1 (stereo not drawn)
inactive: [1] -12.4% | [2] -22.1% | [3] -20.2% | [4] -3.95% | [5] -32.9% | [6] -57.2%

CC1CCC2(C)CCC3(C)C(=CCC4C5(C)CCC(O)C(C)(C)C5CCC43C)C2C1C (stereo not drawn) (tested in a mixture with another compound)
inactive: [1] 23.8% | [2] -20.8% | [3] 9.95% | [4] -5.8% | [5] 0.6% | [6] 17.1%

O=COCCCCCc1ccccc1
inactive: [1] -10.6% | [2] -5.05% | [3] -2.55% | [4] 8.6% | [5] -6.45% | [6] -11%

Brc1cccc(-c2nnc(-c3ccccc3)o2)c1
inactive: [1] -4.15% | [2] -11.7% | [3] -8.4% | [4] -41.5% | [5] -0.4% | [6] -12.1%

NC(=O)CSCC(=O)O
inactive: [1] -5.9% | [2] -6.2% | [3] 14.5% | [4] -0.15% | [5] -23.2% | [6] -14.1%

CC1=NN(C(=O)CC(=O)Nc2cccc(Cl)c2)C(=O)C1N=Nc1ccc(S(=O)(=O)c2ccc(N=NC3C(=O)N(C(=O)CC(=O)Nc4cccc(Cl)c4)N=C3C)cc2)cc1 (stereo not drawn)
inactive: [1] 36.5% | [2] 15.2% | [3] 23.4% | [4] -1.9% | [5] -25.4% | [6] 22.4%

CCOC(=O)c1[nH]n(-c2ccccc2)c(=O)c1/C=N/C(N)=S
inactive: [1] 2% | [2] -1.95% | [3] -15.8% | [4] 14.1% | [5] 17.8% | [6] 8.45%

CCC(C#N)C1=CCCCCC1 (stereo not drawn)
inactive: [1] 31.8% | [2] 3.75% | [3] 19.4% | [4] 11.7% | [5] 4.6% | [6] 20.6%

CN1CCN=C(C(=O)O)C=C1c1ccccc1O
inactive: [1] 28.9% | [2] 26.7% | [3] 26.7% | [4] -28.2% | [5] -2.4% | [6] 11.9%
